The record followed here is PubChem BioAssay.

Calls of active or inactive are those of the source. The rule behind the calls is not given here.

The target of the assay is Pantothenate synthetase (Mycobacterium tuberculosis (strain ATCC 25618 / H37Rv)) (UniProt P9WIL5). Briefly: Recombinant Mtb pantothenate synthetase (PanC) inhibitors, coupled enzyme, confirmatory (AID 375).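 Note: 0% = full reaction with vehicle and 100% = no enzyme background.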 Particulars: coupled enzyme assay; at 10 µM, hits give high values.
Chain of Pantothenate synthetase (Mycobacterium tuberculosis (strain ATCC 25618 / H37Rv)) (P9WIL5 whole entry, looked up): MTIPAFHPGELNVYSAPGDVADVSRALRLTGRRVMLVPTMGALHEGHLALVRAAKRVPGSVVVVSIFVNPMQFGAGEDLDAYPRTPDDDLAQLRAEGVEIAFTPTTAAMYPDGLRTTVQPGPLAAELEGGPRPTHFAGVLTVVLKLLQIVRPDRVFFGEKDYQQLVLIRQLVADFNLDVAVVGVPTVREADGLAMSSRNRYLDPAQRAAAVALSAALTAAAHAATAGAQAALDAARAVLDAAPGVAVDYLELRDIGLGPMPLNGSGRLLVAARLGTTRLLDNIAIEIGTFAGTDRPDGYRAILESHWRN
As a reminder, the inhibition is the share of the control response that was lost under treatment. `CC(C)(C)n1ncc2c(=O)n(CC(=O)NCc3ccccc3)cnc21`: the inhibition was 0% (inactive). Consider `CCCC(=O)Nc1cc(C)c2c(=O)oc3ccccc3c2n1`, for which the inhibition was 2% (inactive). The result for `CCOC(=O)Cn1c(=O)c(-c2ccccc2N)nc2ccccc21` reads 3% (inactive).

With `Cc1cccc(N2C(=O)CC(N(C(=O)c3ccco3)c3cccc(C)c3)C2=O)c1` (configuration not stated), the inhibition is 0% (inactive). For `CC(n1cnnn1)C12CC3CC(CC(C3)C1)C2` (configuration not stated), the inhibition is 8% (inactive). Consider `CCC(C(=O)Nc1ccccc1C(=O)N1CCCC1)N1C(=O)c2ccccc2C1=O` (configuration not stated), for which the inhibition was 6% (inactive). On to `COCCn1c(NCc2ccc(C)cc2)nc2c1c(=O)[nH]c(=O)n2C`, for which the inhibition is 10% (inactive). The result for `CC(C)C(=O)Nc1cccc(NC(=O)c2cccnc2)c1` reads 1% (inactive); that for `CNC[C@H](O)c1cccc(O)c1`, 0% (inactive); that for `O=S1(=O)CC(N2CCOCC2)c2ccccc21` (configuration not stated), 0% (inactive). The result for `COc1ccc(C2CC(c3ccc(Cl)cc3Cl)Nc3nc(N)nn32)cc1` (configuration not stated) reads 0% (inactive). Next, `CCOC(=O)N1CCN(C(=O)c2ccc(CS(=O)(=O)c3c(Cl)cccc3Cl)o2)CC1`: 0% (inactive). In the case of `CC12C(=O)N(CCC(=O)O)C(=O)C1C1C=CC2C1` (configuration not stated), the inhibition was 0% (inactive).

Take `O=C(Nc1ccc2c(c1)OCO2)C1CCCN1C(=O)Nc1ccccc1F` (configuration not stated): the inhibition is 3% (inactive). For `CCCOc1ccc(C2C(C(=O)OC)=CN(CCOC)C=C2C(=O)OC)cc1`, the inhibition is 1% (inactive).

Consider `Cc1nn(-c2ccc(F)cc2)c2c1cc(C#N)c1nc3ccccc3n12`, for which the inhibition was 6% (inactive). On to `Cc1ccccc1-n1c(Cn2c(=O)sc3ccccc32)nnc1SCC(N)=O`, for which the inhibition was 3% (inactive).
